PubChem BioAssay AID1159580 (chemical genetic matrix, 2015)
“And” between values parts separate entries of the source, which are not always exact repeats. Equal values may be shown once. About 2,000 (36%) of roughly 5,500 compounds were called active. Inconclusive results (about 18%) are left out. Rule as the data show it: active = normalized growth mostly below about 0.91 (no sharp cut-off); inconclusive = no clear call, values can overlap the other calls; inactive = mostly above about 0.92. This is one part of the list.

Experiment: chemical genetic growth profiling, strain panel (AID 1159580);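 also: tested at 20 µM; growth read once vehicle control cultures reached saturation at 30 °C; 1 = growth at the plate median or of vehicle wells; lower values mean less growth of the strain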
Conditions: S. cerevisiae deletion strains, growth OD

Measured: normalized growth

COc1ccc(Cc2nccc3cc(OC)c(OC)cc23)cc1OC
inactive: locus YAL021C, strain ccr4, stronger effect = lower value 1.04 | locus YAL026C, strain drs2, stronger effect = lower value 1 | locus YAL030W, strain snc1, stronger effect = lower value 1 | locus YAL040C, strain CLN3, stronger effect = lower value 0.983 | locus YBL061C, strain skt5, stronger effect = lower value 1 | locus YBR009C, strain hhf1, stronger effect = lower value 0.995 | locus YBR021W, strain FUR4, stronger effect = lower value 1.01 | locus YBR023C, strain chs3, stronger effect = lower value 1.01 | locus YBR171W, strain sec66, stronger effect = lower value 1.01 | locus YBR229C, strain ROT2, stronger effect = lower value 1.01 | locus YBR231C, strain swc5, stronger effect = lower value 0.998 | locus YBR279W, strain paf1, stronger effect = lower value 1.01 | locus YCL011C, strain gbp2, stronger effect = lower value 1.01 | locus YCL016C, strain dcc1, stronger effect = lower value 1.01 | locus YCL029C, strain bik1, stronger effect = lower value 0.992 | locus YCL061C, strain MRC1 (second series), stronger effect = lower value 1 | locus YCL061C, strain MRC1, stronger effect = lower value 1 | locus YCL069W, strain vba3, stronger effect = lower value 1 | locus YCR088W, strain abp1, stronger effect = lower value 1.01 | locus YDL005C, strain med2, stronger effect = lower value 0.994 | locus YDL035C, strain GPR1, stronger effect = lower value 1.01 | locus YDL040C, strain nat1, stronger effect = lower value 0.998 | locus YDL074C, strain BRE1, stronger effect = lower value 1.02 | locus YDL101C, strain DUN1, stronger effect = lower value 1.01 | locus YDL134C, strain PPH21, stronger effect = lower value 1.01 | locus YDL185W, strain tfp1, stronger effect = lower value 0.992 | locus YDL192W, strain arf1, stronger effect = lower value 0.989 | locus YDR001C, strain nth1, stronger effect = lower value 0.999 | locus YDR069C, strain doa4, stronger effect = lower value 0.989 | locus YDR101C, strain arx1, stronger effect = lower value 0.996 | locus YDR137W, strain rgp1, stronger effect = lower value 1.03 | locus YDR150W, strain NUM1, stronger effect = lower value 1.02 | locus YDR159W, strain sac3, stronger effect = lower value 0.962 | locus YDR162C, strain NBP2, stronger effect = lower value 1 | locus YDR195W, strain ref2 0.981 | locus YDR297W, strain sur2, stronger effect = lower value 1 | locus YDR318W, strain mcm21, stronger effect = lower value 0.976 | locus YDR334W, strain swr1, stronger effect = lower value 1.01 | locus YDR335W, strain msn5, stronger effect = lower value 0.999 | locus YDR363W, strain ESC2, stronger effect = lower value 0.988 | locus YDR388W, stronger effect = lower value 0.993 | locus YDR392W, strain spt3, stronger effect = lower value 0.921 | locus YDR502C, strain sam2, stronger effect = lower value 0.986 | locus YEL003W, strain gim4, stronger effect = lower value 0.996 | locus YEL037C, strain rad23, stronger effect = lower value 1 | locus YEL061C, strain CIN8 (second series), stronger effect = lower value 1 | locus YEL061C, strain CIN8, stronger effect = lower value 1.01 | locus YER002W, strain NOP16, stronger effect = lower value 0.994 | locus YER015W, strain faa2, stronger effect = lower value 1 | locus YER016W, strain bim1, stronger effect = lower value 0.996 | locus YER110C, stronger effect = lower value 0.988 | locus YER111C, strain swi4, stronger effect = lower value 1.01 | locus YER155C, strain BEM2 (second series), stronger effect = lower value 0.987 | locus YER155C, strain BEM2, stronger effect = lower value 1.01 | locus YER167W, strain BCK2, stronger effect = lower value 1.01 | locus YFR010W, strain ubp6, stronger effect = lower value 0.998 | locus YGL078C, strain dbp3, stronger effect = lower value 0.99 | locus YGL086W, strain mad1, stronger effect = lower value 0.994 | locus YGL167C, strain pmr1, stronger effect = lower value 0.998 | locus YGL173C, strain kem1, stronger effect = lower value 0.999 | locus YGL227W, strain vid30, stronger effect = lower value 1 | locus YGL240W, strain doc1, stronger effect = lower value 0.967 | locus YGL248W, strain PDE1, stronger effect = lower value 1.01 | locus YGL253W, strain hxk2, stronger effect = lower value 1.01 | locus YGR078C, strain PAC10, stronger effect = lower value 0.975 | locus YGR135W, strain pre9, stronger effect = lower value 0.977 | locus YGR229C, strain SMI1, stronger effect = lower value 0.995 and 0.994 | locus YGR252W, strain gcn5, stronger effect = lower value 0.949 | locus YHR013C, strain ard1, stronger effect = lower value 1.07 | locus YHR027C, strain rpn1, stronger effect = lower value 0.998 | locus YHR030C, strain SLT2, stronger effect = lower value 1.02 and 0.98 | locus YHR079C, strain IRE1 (second series), stronger effect = lower value 0.985 | locus YHR079C, strain IRE1, stronger effect = lower value 0.972 | locus YHR094C, strain hxt1, stronger effect = lower value 0.992 | locus YHR129C, strain ARP1, stronger effect = lower value 1.02 | locus YHR142W, strain chs7, stronger effect = lower value 0.998 | locus YHR200W, strain rpn10, stronger effect = lower value 0.99 | locus YIL066C, strain RNR3, stronger effect = lower value 1.01 | locus YIL073C, strain SPO22, stronger effect = lower value 0.957 | locus YIL125W, strain kgd1, stronger effect = lower value 0.991 | locus YIR030C, strain dcg1, stronger effect = lower value 0.983 | locus YJL092W, strain hpr5, stronger effect = lower value 1 | locus YJL095W, strain BCK1 (second series), stronger effect = lower value 1 | locus YJL095W, strain BCK1, stronger effect = lower value 1.03 and 0.985 | locus YJL115W, strain asf1, stronger effect = lower value 1 | locus YJL129C, strain trk1, stronger effect = lower value 0.985 | locus YJL134W, strain LCB3, stronger effect = lower value 1.01 | locus YJL154C, strain vps35, stronger effect = lower value 1 | locus YJL164C, strain tpk1, stronger effect = lower value 0.996 | locus YJL166W, strain qcr8, stronger effect = lower value 1.01 | locus YJL168C, strain set2, stronger effect = lower value 0.995 | locus YJL187C, strain SWE1 (second series), stronger effect = lower value 1.01 | locus YJL187C, strain SWE1, stronger effect = lower value 0.996 | locus YJR043C, strain POL32, stronger effect = lower value 1.01
